# Test results reported in PubChem BioAssay (NCI).
# About 83,000 compounds went through this panel and 20% of them were active in at least one assay; those are over-represented in the sample as a whole.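 Percent growth is the endpoint: 0 to 100 indicates growth inhibition (40 means 60% inhibition), 0 means no net growth, and negative values indicate cell death.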 A number with no mark means an inactive call. Active and inactive are the calls of the source. How the source made its calls: active means growth percent below 10; inactive means the rest.
# Experiments:
# Test in all cases: NCI-60 one-dose screen, 48 h (100 = growth as untreated, 0 = no growth, -100 = all killed)
# Details in all cases: 10 µM unless noted
# HT29 colon = tested on: HT29 colon
# SNB-19 CNS = tested on: SNB-19 CNS
# U251 CNS = tested on: U251 CNS
# PC-3 prostate = tested on: PC-3 prostate
# SK-MEL-5 melanoma = tested on: SK-MEL-5 melanoma
# UACC-62 melanoma = tested on: UACC-62 melanoma
# LOX IMVI melanoma = tested on: LOX IMVI melanoma
# SK-MEL-2 melanoma = tested on: SK-MEL-2 melanoma
# SK-MEL-28 melanoma = tested on: SK-MEL-28 melanoma
# SNB-75 CNS = tested on: SNB-75 CNS
SMILES,growth (HT29 colon),growth (SNB-19 CNS),growth (U251 CNS),growth (PC-3 prostate),growth (SK-MEL-5 melanoma),growth (UACC-62 melanoma),growth (LOX IMVI melanoma),growth (SK-MEL-2 melanoma),growth (SK-MEL-28 melanoma),growth (SNB-75 CNS)
O=C1N(C2CCCCC2)C(=O)N1C1CCCCC1,44.9%,68.6%,48%,-3% (active),16.9%,38.9%,31%,-7.37% (active),–,–
CN=C(NC)N/N=C(C)\C=N\NC(=NC)NC,104%,99.4%,98.8%,94.8%,–,97.5%,109%,117%,110%,–
COc1ccc2nc(-c3ccc(-n4cncc4-c4ccc(OC)c(N)c4)cc3)sc2c1,96.8%,98.6%,105%,84.6%,105%,101%,113%,112%,106%,–
Cc1c(C(N)=O)sc2c1c(=O)n(Cc1ccccc1)c1nnc(S(=O)(=O)CC(=O)Nc3ccc(Cl)cc3)n21,21.9%,64.9%,35.2%,35%,55.2%,67.4%,–,33.1%,–,–
COc1ccc(C2CC(c3cccc(Nc4ccnc5cc(Cl)ccc45)c3)=NN2C=O)cc1 (stereo not drawn),-55.8% (active),42.3%,16.5%,25.7%,14%,36%,31.7%,-9.66% (active),62.4%,–
Nc1nc(SCC2(CCl)COC2)c2[nH]cnc2n1,99.2%,99.2%,101%,93.5%,107%,96.2%,95.8%,97.1%,103%,–
Cc1nn(-c2ccccc2)c2nc(Cl)c(/C=C/C(=O)c3ccccc3)c(-c3ccccc3)c12,103%,98.9%,104%,–,96.3%,102%,96.1%,96.4%,109%,–
O=C1/C(=C/c2ccc([N+](=O)[O-])s2)Oc2ccc(Br)cc21,–,-15.3% (active),-87.9% (active),-62.3% (active),-89.1% (active),-83.4% (active),-75.6% (active),-62.2% (active),-66.4% (active),-16.1% (active)
COc1ccc2c(c1)[nH]c(=O)c1c3cc(OC)c(OC)cc3cn21,–,31.3%,-22.4% (active),-90.8% (active),-6.64% (active),48.9%,9.3% (active),6.58% (active),61.1%,72%
COc1cccc2c1O/C(=C\c1c([N+](=O)[O-])ncn1C)C2=O,–,106%,97.4%,-29.8% (active),102%,109%,85.2%,97.6%,106%,101%
COc1ccc(/C=N/NC(=O)c2ccc(S(C)(=O)=O)cc2)cc1OC,97.9%,97.3%,–,88.5%,97.9%,92.7%,102%,91%,109%,–
COc1ccc(C(=O)COc2cccc(/C=C3\Oc4ccc5ccccc5c4C3=O)c2)cc1,46.2%,105%,84%,–,78.6%,76.4%,-80.4% (active),59.1%,116%,–
COc1ccc(C2=NN(C(=O)c3cc(OC)c(OC)c(OC)c3)C(c3ccc(C#N)cc3)C2)cc1OC (stereo not drawn),-8.4% (active),–,21.5%,31.4%,17.7%,43.6%,33.6%,35.6%,65.3%,–
Cc1nc(N)[nH]c(=O)c1C,107%,95.4%,95.4%,–,108%,91.1%,102%,-10.2% (active),120%,–
O=[N+]([O-])c1ccc(Oc2cccc(C(F)(F)F)c2)c([N+](=O)[O-])c1,-4.93% (active),74.5%,18.3%,88.9%,–,34.1%,8.07% (active),11.7%,104%,–
Cc1cc(C(C)(C)c2cc(C)c(O)c(CN(C)C)c2)cc(CN(C)C)c1O,76.3%,–,67.8%,80%,85.8%,75.5%,81.8%,101%,79.2%,–

SMILES,growth (HT29 colon),growth (SNB-19 CNS),growth (U251 CNS),growth (PC-3 prostate),growth (SK-MEL-5 melanoma),growth (UACC-62 melanoma),growth (LOX IMVI melanoma),growth (SK-MEL-2 melanoma),growth (SK-MEL-28 melanoma),growth (SNB-75 CNS)
CCOC(=O)c1cc(-c2cccnc2)nc2c(Cl)cc(Cl)cc12,88%,–,70.3%,–,101%,95.6%,98.2%,–,129%,–
O=C1/C(=C/c2ccc([N+](=O)[O-])o2)Oc2ccc(Br)cc21,–,105%,93.6%,91.3%,82.5%,34.8%,5.15% (active),56.6%,70.8%,85.5%
OC(Cc1cccnc1)c1ccccc1 (stereo not drawn),106%,98.9%,98.1%,–,102%,97.4%,101%,102%,108%,–
CCC1=C(c2ccc(OC)cc2)C(C)(C)Oc2c1ccc(O)c2CN1CCCC1,50.4%,–,-25.4% (active),47.1%,-97.6% (active),10.5%,-59.7% (active),-58.5% (active),-75.6% (active),–
Clc1ncn[nH]1,–,102%,98.2%,101%,111%,99.7%,–,99.4%,103%,83.6%
O=C(Nc1ccc(Nc2ccncc2)cc1)c1ccc(Nc2ccnc3ccc([N+](=O)[O-])cc23)cc1[N+](=O)[O-],103%,29.6%,-46.1% (active),–,103%,91.1%,21.1%,82.2%,54.6%,–
Clc1ccc(-c2nc(-c3cccs3)no2)c(Cl)c1,–,104%,90.1%,83.2%,83.9%,89%,103%,123%,104%,63.5%
Oc1ccc(-c2nn(-c3ccccc3)cc2-c2nc3ccccc3s2)cc1,112%,93.9%,94%,–,92.3%,88.1%,78.4%,135%,117%,–
Cc1cccc(Cl)c1NC(=O)c1ccc2nc(NC(=O)NC3CC(C)(C)NC(C)(C)C3)sc2c1,59.3%,93.6%,–,66.3%,91.7%,107%,63.9%,121%,116%,–
COc1ccc2c(c1)C(=O)c1c-2c(OCCCN(C)C)nc2cc(Br)ccc12,-19.7% (active),–,-75.7% (active),63.8%,87.4%,86.4%,20.7%,97.7%,-48.6% (active),–
CC(c1ccccn1)C(C)(O)C(C)c1ccccn1 (stereo not drawn),–,98.9%,98.7%,98.9%,105%,95.6%,95.6%,105%,111%,99.7%
c1cncc(CNc2ccccc2-c2nnc(Nc3ccc4c(c3)OCO4)o2)c1,8.59% (active),38.7%,23%,–,-4.21% (active),3.81% (active),8.28% (active),65.8%,43.7%,–
COc1cc(/C=C/C(=O)N2CCN(C(=O)/C=C/c3ccccc3)CC2)cc(OC)c1OC,104%,96.4%,103%,–,106%,100%,107%,116%,110%,–
CC(C)(C)c1ccc(C(O)CCCN2CCC(C(O)(c3ccccc3)c3ccccc3)CC2)cc1 (stereo not drawn),-92.7% (active),4.49% (active),-85.4% (active),-4.17% (active),–,-98.1% (active),-93.9% (active),-76.1% (active),–,–
O=C(/C(=N/O)S(=O)(=O)c1ccccc1)c1cccs1,107%,100%,–,97.7%,–,104%,–,–,111%,–
Cc1c(C(N)=O)sc2c1C(=O)N(Cc1ccccc1)C1=NN=C(c3ccc(Cl)cc3)CN12,34.9%,52.8%,29.9%,–,57%,25.4%,17.2%,66.8%,72.8%,–
